Test results from ChEMBL document CHEMBL1157539, “Thousands of chemical starting points for antimalarial lead identification” (Nature, 2010).

Tests used:
Type in all cases: functional
Plasmodium falciparum [1] = experiment: GSK_TCMDC: Inhibition of Plasmodium falciparum 3D7 in whole red blood cells, using parasite LDH activity as an index of growth. Test compounds present at 2uM
Plasmodium falciparum [2] = experiment: GSK_TCMDC: Inhibition of Plasmodium falciparum Dd2 in whole red blood cells, using parasite LDH activity as an index of growth. Test compounds present at 2uM
HepG2 = experiment: GSK_TCMDC: Percent inhibition of human HepG2 cell line. Test compounds present at 10uM.

## Fc1ccc2[nH]c(-c3cccc(-c4ccc(CNCCN5CCNCC5)cc4)c3)nc2c1.O=C(O)C(F)(F)F
Plasmodium falciparum [1]
  Inhibition: 90%
Plasmodium falciparum [2]
  Inhibition: 0%
HepG2
  Inhibition: 9%

## Cc1ccc2[nH]c3ccccc3c(=O)c2c1
Plasmodium falciparum [1]
  Inhibition: 93%
Plasmodium falciparum [2]
  Inhibition: 74%
HepG2
  Inhibition: 0%

## Oc1c(C(Nc2ccccn2)c2ccco2)cc(Cl)c2cccnc12 (stereo not given)
Plasmodium falciparum [1]
  Inhibition: 87%
Plasmodium falciparum [2]
  Inhibition: 65%
HepG2
  Inhibition: 41%

## Cc1cccc2nc(-c3ccc(-c4ccc(NC(=O)C(C)CN5CCN(C)CC5)cc4)s3)[nH]c12 (stereo not given)
Plasmodium falciparum [1]
  Inhibition: 100%
Plasmodium falciparum [2]
  Inhibition: 99%
HepG2
  Inhibition: 17%

## N=C(N)Nc1nc(-c2cccc(NC(=O)NCc3cccc4ccccc34)c2)cs1
Plasmodium falciparum [1]
  Inhibition: 100%
Plasmodium falciparum [2]
  Inhibition: 32%
HepG2
  Inhibition: 14%

## Cc1cc(-c2cccc(CNC3CCCC3)c2)ccc1S(=O)(=O)NCCN1CCCC1.O=C(O)C(F)(F)F
Plasmodium falciparum [1]
  Inhibition: 81%
Plasmodium falciparum [2]
  Inhibition: 7%
HepG2
  Inhibition: 38%

## COc1ccc2c(NN=Cc3cccc(Cl)c3)ccnc2c1
Plasmodium falciparum [1]
  Inhibition: 100%
Plasmodium falciparum [2]
  Inhibition: 94%
HepG2
  Inhibition: 32%

## CN(C)CCCNCc1ccc(-c2ccc(F)c(Cl)c2)o1.Cl
Plasmodium falciparum [1]
  Inhibition: 93%
Plasmodium falciparum [2]
  Inhibition: 69%
HepG2
  Inhibition: 29%

## COc1cccc(C(=O)NCc2nnc(S)n2-c2ccc(Cl)c(Cl)c2)c1
Plasmodium falciparum [1]
  Inhibition: 100%
Plasmodium falciparum [2]
  Inhibition: 100%
HepG2
  Inhibition: 0%

## COc1ccc(CNc2ncnc3c2[nH]c2ccc(F)cc23)cc1
Plasmodium falciparum [1]
  Inhibition: 93%
Plasmodium falciparum [2]
  Inhibition: 71%
HepG2
  Inhibition: 38%

## CCC(NC(=O)c1ccccc1NC(=O)c1ccc(C)cc1)C(=O)OC (stereo not given)
Plasmodium falciparum [1]
  Inhibition: 95%
Plasmodium falciparum [2]
  Inhibition: 86%
HepG2
  Inhibition: 0%

## Cc1ccc(-c2cncc(-c3cc(NC4CCN(Cc5ccccc5)CC4)nc(-c4ccccc4)n3)c2)cc1
Plasmodium falciparum [1]
  Inhibition: 100%
Plasmodium falciparum [2]
  Inhibition: 66%
HepG2
  Inhibition: 0%

## O=C(Nc1ccnc(N2CC3CC2CN3Cc2cccc(O)c2)c1)c1ccc(F)cc1.O=C(O)C(F)(F)F (stereo not given)
Plasmodium falciparum [1]
  Inhibition: 92%
Plasmodium falciparum [2]
  Inhibition: 0%
HepG2
  Inhibition: 2%

## O=C(/C=C/c1cccc(C(F)(F)F)c1)NCCCCCN1CCC(c2c[nH]c3ccccc23)CC1
Plasmodium falciparum [1]
  Inhibition: 90%
Plasmodium falciparum [2]
  Inhibition: 14%
HepG2
  Inhibition: 70%

## CC1(C)N=C(N)N=C(N)N1c1ccc(Br)cc1.Cl
Plasmodium falciparum [1]
  Inhibition: 94%
Plasmodium falciparum [2]
  Inhibition: 4%
HepG2
  Inhibition: 52%

## CC(=O)c1c(Cc2cccc(C(F)(F)F)c2)c[nH]c1C
Plasmodium falciparum [1]
  Inhibition: 94%
Plasmodium falciparum [2]
  Inhibition: 92%
HepG2
  Inhibition: 6%

## COc1cc(NC(=O)/C=C/c2ccc(-c3ccccc3)cc2)ccc1OCCN(C(C)C)C(C)C.Cl
Plasmodium falciparum [1]
  Inhibition: 94%
Plasmodium falciparum [2]
  Inhibition: 62%
HepG2
  Inhibition: 58%

## O=C1C2C(c3ccc(Cl)c(Cl)c3)N3CC(OCc4ccccc4)CC3(C(=O)O)C2C(=O)N1c1ccc(Br)cc1 (stereo not given)
Plasmodium falciparum [1]
  Inhibition: 100%
Plasmodium falciparum [2]
  Inhibition: 86%
HepG2
  Inhibition: 14%

## O=C(NC(Cc1ccccc1)C(=O)O)c1cc(=O)c2ccccc2o1 (stereo not given)
Plasmodium falciparum [1]
  Inhibition: 99%
Plasmodium falciparum [2]
  Inhibition: 10%
HepG2
  Inhibition: 53%

## Nc1ccc(-c2nc3cc(-c4ccc5[nH]c(-c6ccc(N)cc6)nc5c4)ccc3[nH]2)cc1
Plasmodium falciparum [1]
  Inhibition: 100%
Plasmodium falciparum [2]
  Inhibition: 96%
HepG2
  Inhibition: 45%

## CCCC(=O)Nc1ccc(OCCN(Cc2ccccc2OC(F)(F)F)c2ccc(C(F)(F)F)c(C#N)c2)cc1
Plasmodium falciparum [1]
  Inhibition: 85%
Plasmodium falciparum [2]
  Inhibition: 97%
HepG2
  Inhibition: 0%

## COc1cc2ncnc(Nc3ccc(OCc4ccccc4)c(OCc4ccccc4)c3)c2cc1OC.Cl
Plasmodium falciparum [1]
  Inhibition: 100%
Plasmodium falciparum [2]
  Inhibition: 57%
HepG2
  Inhibition: 4%

## CCC(C)CN1CCN(c2ccc(NC(=O)c3cccs3)cc2)C(C)C1.O=C(O)C(F)(F)F (stereo not given)
Plasmodium falciparum [1]
  Inhibition: 95%
Plasmodium falciparum [2]
  Inhibition: 95%
HepG2
  Inhibition: 0%

## CC(C)C1C(O)=C(c2ccc3ccccc3c2)C(=O)N1Cc1cccc(F)c1 (stereo not given)
Plasmodium falciparum [1]
  Inhibition: 97%
Plasmodium falciparum [2]
  Inhibition: 82%
HepG2
  Inhibition: 3%

## Cc1cnc(NCCc2ccc(F)cc2)nc1N[C@@H](CC(C)C)C(=O)Nc1ccccc1.O=C(O)C(F)(F)F
Plasmodium falciparum [1]
  Inhibition: 87%
Plasmodium falciparum [2]
  Inhibition: 29%
HepG2
  Inhibition: 19%

## O=C(C1COc2ccccc2O1)N(CCCn1ccnc1)Cc1csc(-c2ccc(CNCc3ccccc3)cc2)n1.O=C(O)C(F)(F)F (stereo not given)
Plasmodium falciparum [1]
  Inhibition: 100%
Plasmodium falciparum [2]
  Inhibition: 18%
HepG2
  Inhibition: 15%

## COc1cc(NCCCNC(=O)c2cc3c(Cl)cc(Cl)cc3[nH]2)nc2ccccc12
Plasmodium falciparum [1]
  Inhibition: 100%
Plasmodium falciparum [2]
  Inhibition: 100%
HepG2
  Inhibition: 96%

## Cc1cccc2nc(-c3ccc(-c4ccc(CNCC5CCCO5)cc4)cc3)[nH]c12.O=C(O)C(F)(F)F (stereo not given)
Plasmodium falciparum [1]
  Inhibition: 100%
Plasmodium falciparum [2]
  Inhibition: 81%
HepG2
  Inhibition: 36%

## COc1cc(C(=O)NC2CCN(Cc3ccccc3)CC2)ccc1-c1nc2c(Cl)cc(C(F)(F)F)cc2[nH]1
Plasmodium falciparum [1]
  Inhibition: 100%
Plasmodium falciparum [2]
  Inhibition: 56%
HepG2
  Inhibition: 7%

## CCOc1cc(C(=O)NCCN2CCCCC2)ccc1-c1nc2cc(Cl)ccc2[nH]1
Plasmodium falciparum [1]
  Inhibition: 99%
Plasmodium falciparum [2]
  Inhibition: 8%
HepG2
  Inhibition: 4%

## COc1cc(C(F)(F)F)nc2c(CNCCCNc3cc(=O)c4ccccc4[nH]3)scc12.Cl
Plasmodium falciparum [1]
  Inhibition: 92%
Plasmodium falciparum [2]
  Inhibition: 16%
HepG2
  Inhibition: 0%

## COc1cc(Cc2cnc(N)nc2N)ccc1OCc1ccc(F)c(F)c1
Plasmodium falciparum [1]
  Inhibition: 90%
Plasmodium falciparum [2]
  Inhibition: 31%
HepG2
  Inhibition: 10%

## N#Cc1cccc(COC(=O)C2=C(COc3ccccc3Cl)NC(=O)NC2c2c[nH]c3cnccc23)c1 (stereo not given)
Plasmodium falciparum [1]
  Inhibition: 99%
Plasmodium falciparum [2]
  Inhibition: 0%
HepG2
  Inhibition: 0%

## Cc1cccc2nc(-c3ccc(-c4cccc(NC(=O)c5ccncc5)c4)cc3)[nH]c12
Plasmodium falciparum [1]
  Inhibition: 98%
Plasmodium falciparum [2]
  Inhibition: 8%
HepG2
  Inhibition: 46%

## O=C(CC1SC(N2N=C(c3cccs3)CC2c2ccccc2)=NC1=O)Nc1ccc(Cl)cc1 (stereo not given)
Plasmodium falciparum [1]
  Inhibition: 83%
Plasmodium falciparum [2]
  Inhibition: 88%
HepG2
  Inhibition: 18%

## Cc1cc(CN2CC[C@H](NC(=O)c3ccc(Cl)c(Cl)c3)C2)ccc1OC1CCN(C)C1.O=C(O)C(F)(F)F (stereo not given in full)
Plasmodium falciparum [1]
  Inhibition: 100%
Plasmodium falciparum [2]
  Inhibition: 24%
HepG2
  Inhibition: 71%

## CCCCCCn1c(Sc2ccc(C#N)c([N+](=O)[O-])c2)nnc1-c1cc(OC)cc(OC)c1
Plasmodium falciparum [1]
  Inhibition: 95%
Plasmodium falciparum [2]
  Inhibition: 41%
HepG2
  Inhibition: 35%

## O=C(O)C(F)(F)F.O=C1CCCN1CCCNCc1ccc(-c2ccc(-c3nc4cc(F)ccc4[nH]3)s2)cc1
Plasmodium falciparum [1]
  Inhibition: 100%
Plasmodium falciparum [2]
  Inhibition: 91%
HepG2
  Inhibition: 19%

## CC(=O)Nc1ccc(C(=O)Nc2cccc(-c3cccc(-c4nc5cc(C(F)(F)F)ccc5[nH]4)c3)c2)cn1
Plasmodium falciparum [1]
  Inhibition: 100%
Plasmodium falciparum [2]
  Inhibition: 97%
HepG2
  Inhibition: 8%

## COc1ccc2ncc(F)c(CCN3CC[C@H](NCc4cc5c(s4)CCCN5)[C@H](O)C3)c2n1.Cl
Plasmodium falciparum [1]
  Inhibition: 96%
Plasmodium falciparum [2]
  Inhibition: 16%
HepG2
  Inhibition: 2%

## Cc1ccc(-c2cc(C(=O)Nc3ccc(S(=O)(=O)N4CCCC(C)C4)cc3)[nH]n2)c(O)c1 (stereo not given)
Plasmodium falciparum [1]
  Inhibition: 100%
Plasmodium falciparum [2]
  Inhibition: 99%
HepG2
  Inhibition: 32%

## O=C(Nc1cccc2ccccc12)N1CCC(NS(=O)(=O)c2cccc(C(F)(F)F)c2)CC1
Plasmodium falciparum [1]
  Inhibition: 95%
Plasmodium falciparum [2]
  Inhibition: 1%
HepG2
  Inhibition: 0%

## Br.CC1(C)NC(N)=NC(=N)N1OCCSCCON1C(=N)N=C(N)NC1(C)C
Plasmodium falciparum [1]
  Inhibition: 95%
Plasmodium falciparum [2]
  Inhibition: 81%
HepG2
  Inhibition: 34%

## N#Cc1ccc(-c2ccc(C(=O)NCCCCN3CCC(c4ccc5c(c4OCc4ccncc4)CCCC5)CC3)cc2)cc1
Plasmodium falciparum [1]
  Inhibition: 81%
Plasmodium falciparum [2]
  Inhibition: 57%
HepG2
  Inhibition: 41%

## O=C(C=Cc1ccc(Cl)c(Cl)c1)NCCCCCN1CCC(CCCNC(=O)c2sc3ccccc3c2Cl)CC1
Plasmodium falciparum [1]
  Inhibition: 93%
Plasmodium falciparum [2]
  Inhibition: 40%
HepG2
  Inhibition: 99%

## Oc1ccc(-c2nc3c4cc(I)ccc4c4ccc(I)cc4c3[nH]2)cc1
Plasmodium falciparum [1]
  Inhibition: 98%
Plasmodium falciparum [2]
  Inhibition: 51%
HepG2
  Inhibition: 0%

## Cl.Nc1c2c(nc3ccc(NC(=O)CCCCCCc4ccccc4)cc13)CCCC2
Plasmodium falciparum [1]
  Inhibition: 100%
Plasmodium falciparum [2]
  Inhibition: 90%
HepG2
  Inhibition: 100%

## COc1ccc(Nc2nc(NCc3ccco3)c3ccccc3n2)cc1.Cl
Plasmodium falciparum [1]
  Inhibition: 99%
Plasmodium falciparum [2]
  Inhibition: 76%
HepG2
  Inhibition: 38%

## Nc1ncc(-c2cccc(F)c2)cc1-c1nc2cc(F)ccc2[nH]1.O=C(O)C(F)(F)F
Plasmodium falciparum [1]
  Inhibition: 100%
Plasmodium falciparum [2]
  Inhibition: 88%
HepG2
  Inhibition: 54%

## COC(=O)CCn1c(C2CCN(CC3CCC(NC(=O)/C=C/c4ccc(Cl)c(Cl)c4)CC3)CC2)nc2ccccc21 (stereo not given)
Plasmodium falciparum [1]
  Inhibition: 94%
Plasmodium falciparum [2]
  Inhibition: 10%
HepG2
  Inhibition: 14%

## Cc1ccc(CN2CCC(C(=O)Nc3ccc(-c4cc5ccccc5[nH]4)cc3)CC2)o1
Plasmodium falciparum [1]
  Inhibition: 92%
Plasmodium falciparum [2]
  Inhibition: 40%
HepG2
  Inhibition: 19%

## Cc1nc2ccc3ccc(CNc4ccc5c(c4)CN([C@H](CCC(=O)O)C(=O)O)C5=O)cc3c2c(=O)[nH]1
Plasmodium falciparum [1]
  Inhibition: 87%
Plasmodium falciparum [2]
  Inhibition: 90%
HepG2
  Inhibition: 38%

## O=C(/C=C/c1ccc(Cl)c(Cl)c1)N1CCC(C(O)CN2CCC(c3c[nH]c4ccccc34)CC2)CC1.O=C(O)C(F)(F)F (stereo not given)
Plasmodium falciparum [1]
  Inhibition: 99%
Plasmodium falciparum [2]
  Inhibition: 46%
HepG2
  Inhibition: 14%

## CCc1cc(Br)c(CNCCCNc2cc(=O)c3ccccc3[nH]2)s1.Cl
Plasmodium falciparum [1]
  Inhibition: 90%
Plasmodium falciparum [2]
  Inhibition: 45%
HepG2
  Inhibition: 6%

## Cl.N=C(N)c1ccc(-c2cc3ccc(C(=N)N)cc3[nH]2)cc1
Plasmodium falciparum [1]
  Inhibition: 99%
Plasmodium falciparum [2]
  Inhibition: 99%
HepG2
  Inhibition: 18%
